From PubChem
An excerpt weighted towards active compounds, which were near 14% of everything screened.
HCMV inh – blocks human cytomegalovirus replication; HFF cells, HCMV-luciferase reporter, 72 h; active compounds read low; actives 4.5% (n = 410,000); activity change, negative = inhibition, % at 57.5 µM; AID 1259415; in the data active = activity change below about -60%; inconclusive = no clear call, values can overlap the other calls; inactive = above about -39%
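Luciferase read-out from HCMV-luciferase-infected HFFs (MOI 1 PFU/cell) 72 h post infection at 37C; compounds added after 16 h cell attachment; activity normalized between buffer-only basal and Salinomycin (10uM) inhibitor controls.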
Pf growth 48h – inhibits P. falciparum growth in the first generation, 48 h. P. falciparum luciferase growth in erythrocytes, 48 h. Potency, µM (top dose mostly 28.7 µM), actives largely listed as inhibitors. actives 5.9% (n = 310,000). AID 504832
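Compounds are pin-transferred into medium, infected erythrocytes (2% hematocrit, 0.1% parasitemia final) are added, and plates sit one parasite generation at 37 C in 5% CO2. Detection reagent is then added and luminescence measured.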
Pf growth 96h – P. falciparum growth inhibition at 96 hour, primary screen for plastid delayed-death inhibitors; Potency, µM (titrated, usually from 28.7 µM), most hits filed as inhibitors; P. falciparum luciferase reporter growth, 96 h; actives 6.9% (n = 320,000)
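Readout is luminescence from an integrated firefly luciferase in P. falciparum. Red cells, 2% hematocrit and 0.05% parasitemia final, were cultured with compound through two parasite generations (96 hours) at 37 C, 5% CO2.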
Giardia FBPA inh – blocks Giardia fructose-bisphosphate aldolase activity. purified Giardia FBPA. Potency, µM (titrated, usually from 59.6 µM), most hits filed as inhibitors. actives 0.71% (n = 290,000). AID 2451; note: nearly all actives have a fitted effect of over 55% in size
Target sequence (A8B2U2 whole entry, looked up): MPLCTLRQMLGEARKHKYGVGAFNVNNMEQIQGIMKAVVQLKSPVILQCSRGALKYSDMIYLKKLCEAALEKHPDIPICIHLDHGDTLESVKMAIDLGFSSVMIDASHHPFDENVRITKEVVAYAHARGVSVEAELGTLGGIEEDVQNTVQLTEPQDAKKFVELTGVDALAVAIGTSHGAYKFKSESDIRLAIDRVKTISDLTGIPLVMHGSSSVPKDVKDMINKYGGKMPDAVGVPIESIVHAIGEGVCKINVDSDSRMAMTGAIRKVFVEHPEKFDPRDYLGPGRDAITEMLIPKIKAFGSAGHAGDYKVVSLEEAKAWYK
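40 nM FBPA preincubated 10 min at RT with compound (up to 57.5 uM final), then substrate plus GAPDH/TPI/NAD/arsenate coupling and diaphorase/resazurin added. Fluorescence read after 20 min at RT, 525/598 nm.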
Sm TGR block – S. mansoni TGR enzyme inhibition. Potency, µM (series often up to 114 µM), hits mostly inhibitors. AID 485364. Q962Y6. actives 3% (n = 360,000). purified TGR, DTNB reduction, TNB absorbance 405 nm; note: nearly all actives have a fitted effect of over 60% in size
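TGR 20 nM + NADPH 100 uM (dispensed conc.), cpd preinc 15 min RT; start with NADPH (500 uM addition) then DTNB (15 mM addition). Kinetic TNB absorbance, 405 nm filter. Four-parameter Hill fit across titration.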
A number is an active result; [ ] = dose if it differs, or a comment. Unless noted, calls come from the whole dose curve; as a rule, active = well fitted curve in the direction sought with a large enough effect; inconclusive = small, poorly fitted or top-dose-only effect, or another doubt; inactive = no such curve, though single readings can be large; an effect the other way counts as inactive or inconclusive.

CCCN1CCN(CC2=C(C(=O)OCC)C(c3cccc(OC)c3OC)NC(=O)N2)CC1 (centres undefined) was read as HCMV inh inactive and Sm TGR block 89µM.
Screening COc1cc(C(=O)NC(=S)NNC(=O)c2cnccn2)cc(OC)c1OC returned HCMV inh inactive, Pf growth 48h 11.7µM, Pf growth 96h inconclusive, Giardia FBPA inh inconclusive and Sm TGR block inactive.
O=S(OCCN1CCOCC1)C(c1ccccc1)c1ccccc1 (centres undefined) was read as HCMV inh inactive.
Cc1ccc(NC(=S)N(CCCN(C)C)Cc2cc3cc4c(cc3[nH]c2=O)OCO4)c(C)c1 was read as HCMV inh inconclusive, Pf growth 48h 9.28µM, Pf growth 96h inconclusive, Giardia FBPA inh inactive and Sm TGR block inactive.
Screening COc1ccccc1NC(=O)CN1CCN(C(=O)c2ccco2)CC1 returned HCMV inh inactive, Pf growth 48h 2.1µM, Pf growth 96h inactive, Giardia FBPA inh inactive and Sm TGR block inactive.
`CCOC(=O)C1=CCN(S(=O)(=O)c2cccc(Cl)c2)C1c1cccc(Br)c1` (centres undefined) gave HCMV inh inactive.
Screening CCOc1ccc2c(c1)C(C)=CC(C)(C)N2S(=O)(=O)c1ccc(F)cc1 returned HCMV inh inactive, Pf growth 48h inactive, Pf growth 96h inconclusive, Giardia FBPA inh inactive and Sm TGR block inactive.
Screening N#Cc1cn(CCOc2ccccc2F)c2ccccc12 returned HCMV inh inactive, Pf growth 48h 2.9µM, Giardia FBPA inh inactive and Sm TGR block inactive.
C/C(=N\N(Cc1ccccc1)c1ccccc1)c1cccnc1 was read as HCMV inh inactive, Pf growth 48h 8.3µM, Pf growth 96h 13µM, Giardia FBPA inh inactive and Sm TGR block inactive.
`O=C(O)c1cc(O)c2c(c1)[C@H]([C@H]1c3cc(C(=O)O)cc(O)c3C(=O)c3c(O[C@@H]4OC(CO)C(O)C(O)C4O)cccc31)c1cccc(O[C@@H]3OC(CO)C(O)C(O)C3O)c1C2=O` (some centres undefined) gave Pf growth 48h inactive, Pf growth 96h inactive and Giardia FBPA inh 17.7µM.
Screening CCn1cc(C(=O)O)c(=O)c2cc(F)c(N3CCN(C(=S)NC(=O)c4cccc(F)c4)CC3)cc21 returned HCMV inh inactive, Pf growth 48h 10µM, Pf growth 96h inconclusive, Giardia FBPA inh inconclusive and Sm TGR block inactive.
Screening CC1CCN(c2nc3nonc3nc2N2CCC(C)CC2)CC1 returned HCMV inh inactive, Pf growth 48h inactive, Pf growth 96h inactive, Giardia FBPA inh inactive and Sm TGR block inactive.
Cc1cc(C)nc(NN=C(c2ccccc2)c2ccccc2)n1 was read as HCMV inh inconclusive, Pf growth 48h inconclusive, Pf growth 96h 13.1µM, Giardia FBPA inh inactive and Sm TGR block inactive.
`CN(C)c1ccc(-c2csc(C(C)(O)c3ccc(F)c(F)c3)n2)cc1` (centres undefined) gave HCMV inh -63.8.
Screening S=C(Nc1ccccc1)Nc1ccc2cn[nH]c2c1 returned HCMV inh inconclusive, Pf growth 48h inactive, Pf growth 96h inactive, Giardia FBPA inh inconclusive and Sm TGR block inconclusive.
Screening COc1ccc(OC)c(NC(=O)CS(=O)(=O)Cc2ccccc2)c1 returned HCMV inh inactive, Pf growth 48h inactive, Pf growth 96h inactive, Giardia FBPA inh inactive and Sm TGR block inactive.
Screening CCOC(=O)C(C)Sc1ncnc2nc[nH]c12 (centres undefined) returned HCMV inh inactive, Pf growth 48h inactive, Pf growth 96h inconclusive, Giardia FBPA inh inactive and Sm TGR block inactive.
For Oc1ccc(CN2CCCCC2)c2cccnc12 the results were HCMV inh -68, Pf growth 48h inconclusive, Pf growth 96h inactive, Giardia FBPA inh inconclusive and Sm TGR block inactive.
`COc1ccccc1N1CCN(Cc2cc(=O)oc3cc(C)ccc23)CC1` gave HCMV inh inactive.
`Cc1cc(C(=O)N/N=C/c2ccc([N+](=O)[O-])cc2)c2ccccc2n1` gave HCMV inh inactive, Pf growth 48h inactive, Pf growth 96h inactive, Giardia FBPA inh inactive and Sm TGR block inactive.
C=CCOC(=O)C1=C[C@@H](c2cn(C(C)=O)c3ccccc23)C[C@@H](OCCCCO)O1 was read as HCMV inh inactive, Pf growth 48h inconclusive, Pf growth 96h inconclusive, Giardia FBPA inh inactive and Sm TGR block inactive.
`C[C@H]1CCC[C@@H](O)CCC/C=C/c2cc(O)cc(O)c2C(=O)O1` gave HCMV inh -105.3, Pf growth 48h inactive, Pf growth 96h inactive, Giardia FBPA inh inactive and Sm TGR block inactive.
O=C1c2ccccc2C(=O)N1OS(=O)(=O)c1ccccc1 was read as Pf growth 48h inactive, Pf growth 96h inactive, Giardia FBPA inh inactive and Sm TGR block 1.26µM.
Screening CSc1nc(N(C)NC(=O)c2ccccc2)c2ccccc2n1 returned HCMV inh inactive, Pf growth 48h inconclusive, Pf growth 96h inconclusive, Giardia FBPA inh inactive and Sm TGR block inactive.
Cc1ccccc1S(=O)(=O)Cc1ccc(C(=O)N2CCN(c3cccc(C)c3C)CC2)o1 was read as HCMV inh inactive, Pf growth 48h inconclusive, Giardia FBPA inh inactive and Sm TGR block inactive.
COc1ccc(-c2cc(C(=O)Nc3c(C)nn(Cc4ccccc4Cl)c3C)no2)cc1OC was read as HCMV inh inactive, Pf growth 48h inconclusive, Pf growth 96h inactive, Giardia FBPA inh inactive and Sm TGR block inactive.
Screening O=c1c(C(c2ccc(O)cc2)c2c(O)nc3n(c2=O)CCS3)c(O)nc2n1CCS2 returned HCMV inh inactive, Pf growth 48h inactive, Pf growth 96h inactive, Giardia FBPA inh inactive and Sm TGR block 10µM.
For CC(O)(c1ccc(F)c(F)c1)c1nc(-c2ccncc2)cs1 (centres undefined) the results were HCMV inh inactive.
For NCCCn1cnc2ccccc21 the results were HCMV inh inactive, Pf growth 48h inactive, Pf growth 96h inconclusive, Giardia FBPA inh inactive and Sm TGR block 35µM.
Clc1ccc(Nc2ccc(-n3ccnc3)nn2)cc1Cl was read as HCMV inh inconclusive, Pf growth 48h 2.6µM, Pf growth 96h 1.9µM, Giardia FBPA inh inactive and Sm TGR block inactive.
Screening CCc1nnc2c3ccccc3nc(Nc3ccc(F)cc3C)n12 returned HCMV inh inactive and Sm TGR block inactive.
`COc1cc(NC(=O)c2cc(C(C)C)on2)cc(OC)c1OC` gave HCMV inh inactive, Pf growth 96h inconclusive, Giardia FBPA inh inactive and Sm TGR block inactive.
Screening COc1ccc(-c2cnc(SCC(=O)Nc3nc(C(C)(C)C)cs3)n2Cc2ccco2)cc1 returned HCMV inh inactive, Pf growth 48h 13.1µM, Pf growth 96h inconclusive, Giardia FBPA inh inactive and Sm TGR block inactive.
Screening CC1(C)CC(=O)C=C(c2ccccc2F)C1=O returned HCMV inh inactive.
`COc1ccc(C(=O)/C=C/c2ccccc2)cc1` gave Giardia FBPA inh inactive.
